Screening results deposited in PubChem BioAssay by Sanford-Burnham Center for Chemical Genomics.
CYP2C19 activ: increases human CYP2C19 enzyme activity | AID 1025 | recombinant CYP2C19, luciferin-H EGE luminescence; stronger effect = higher value; 0 = fully inhibited enzyme, 1 = untreated enzyme | 96,000 tested, under 10 active | activation factor at 5 µM;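 active means activation factor of at least 2 at 5 µM in the primary screen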;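 further: 0 = wells with 2.5 mM tranylcypromine and 1 = vehicle-only wells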
Target sequence (P33261 whole entry, looked up): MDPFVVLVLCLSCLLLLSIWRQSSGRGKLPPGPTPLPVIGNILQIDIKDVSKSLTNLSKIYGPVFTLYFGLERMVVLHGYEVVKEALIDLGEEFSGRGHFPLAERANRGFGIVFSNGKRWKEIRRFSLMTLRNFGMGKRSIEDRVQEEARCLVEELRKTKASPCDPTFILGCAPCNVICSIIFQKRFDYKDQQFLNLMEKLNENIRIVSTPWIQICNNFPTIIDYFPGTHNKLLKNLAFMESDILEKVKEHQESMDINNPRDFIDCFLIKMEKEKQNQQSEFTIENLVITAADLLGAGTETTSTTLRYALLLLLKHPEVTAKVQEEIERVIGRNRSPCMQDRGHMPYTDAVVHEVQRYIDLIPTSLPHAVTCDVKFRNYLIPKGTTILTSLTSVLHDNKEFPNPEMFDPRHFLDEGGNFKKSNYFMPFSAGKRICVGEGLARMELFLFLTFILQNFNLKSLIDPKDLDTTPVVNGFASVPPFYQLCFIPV
CYP2C19 inh: inhibitors of human CYP2C19; P33261; CYP2C19 Supersomes, luciferin-H EGE luminescence, 30 min; inhibition, % at 5 µM; 96,000 tested, 21% active;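 active means CYP2C19 inhibition above a set limit at 5 µM in the primary screen, cut at about 50% in these data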;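 further: plate controls were negative control wells for no effect and 2.5 mM tranylcypromine positive control for full effect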
CYP2C9 activ: CYP2C9 (human) activation; recombinant CYP2C9, luciferin-H conversion, luminescence; stronger effect = higher value; factor 1 = untreated enzyme, 0 = blocked; 96,000 tested, 1.4% active; P11712; activation factor at 5 µM;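 active means activation factor of 2 or more for CYP2C9 at a 5 µM dose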;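 further: 0 = sulfaphenazole-blocked wells and 1 = vehicle-only wells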
CYP2C9 inh: inhibitors of human CYP2C9 | P11712 | CYP2C9 Supersomes, luciferin-H conversion, luminescence | inhibition, % at 5 µM | 96,000 tested, 20% active;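 active means blocking of liver enzyme CYP2C9 beyond about 50% at 5 µM, limit read from the data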
Numbers without * were called inactive. Compounds with a hit are over-represented: about 31% of the library has one in this group of screens.

SMILES | CYP2C19 activ | CYP2C19 inh | CYP2C9 activ | CYP2C9 inh
CCOc1cccc(C(=O)NC2CCCCC2)c1 | 0.3 | 68.3* | 1.3 | -29.5
COC(=O)c1cc(Br)c(=O)n(Cc2ccc(C(=O)O)cc2)c1 | 1.1 | -14.2 | 1.1 | -5.3
COc1cccc(NC(=O)Cn2nnc(C(=O)Nc3ccccc3)c2N)c1 | 1 | 4.9 | 0.8 | 21.9
CC(C)(NO)/C(=N\O)c1ccccc1 | 1.1 | -13.0 | 1.2 | -15.3
COC(=O)c1nnn(-c2nonc2N)c1CSc1ccc(Cl)cc1 | 0.6 | 38.1 | 0.8 | 16.4
Cc1ccc(S(=O)(=O)Nc2ccc(-c3nnc(SCC#N)n3C)cc2)cc1 | 0.9 | 8.3 | 0.7 | 27.9
COc1ccc(S(=O)(=O)N2CCN(CC(=O)Nc3ccc(C)c(F)c3)CC2)cc1 | 0.2 | 81.9* | 1.2 | -18.4
COc1ccccc1N1CCN(CC(O)COc2ccc3c(c2)CCC3)CC1 (stereo not given) | 1 | 3.8 | 1.3 | -34.4
N#Cc1c(SCc2ccccc2)nc(N2CCOCC2)c2c1CCCC2 | 0.7 | 34.9 | 0.1 | 92.1*
CCOC(=O)N1CCN(C(=O)c2nn(-c3cc(OC)cc(OC)c3)c(=O)c3ccccc23)CC1 | 0.4 | 63.2* | 0.2 | 80.5*
CN(C)CCCCNCCCNC(=O)/C=N\O | 1.1 | -7.9 | 1.1 | -12.1
CCOC(=O)CSc1nnc(CNC(=O)c2ccc(OC)cc2OC)n1-c1ccc(OC)cc1 | 0.9 | 13.6 | 0.8 | 21.5
O=C(CSc1nc2ccccc2s1)N1CCOCC1 | 0.2 | 78.3* | 0.7 | 25.9
CCOC(=O)C(C(=O)OCC)C(C)C#CCN1CCCCC1 (stereo not given) | 0.7 | 28.5 | 1.2 | -21.7
COc1ccccc1/C=C/C(=O)NC(=S)Nc1ccc(S(=O)(=O)N(C)c2ccccc2)cc1 | 0.9 | 8.9 | 0.5 | 45.2
CCC(CC)c1nnc(NC(=O)c2c(-c3ccccc3)noc2C)s1 | 0.8 | 19.2 | 0.4 | 58.3*
Cc1cc(C)n(S(=O)(=O)/C=C/c2ccccc2)n1 | 0.3 | 73.9* | 1.2 | -24.5
Cc1ccc(-c2n[nH]c(=S)n2/N=C/C=C\c2ccccc2[N+](=O)[O-])cc1 | 0.7 | 28.2 | 0.6 | 44.7
O=C(CN(Cc1ccccc1)C(=O)c1cc2c(s1)CCC2)NCc1cccs1 | 0.8 | 18.3 | 0.2 | 75.3*
CCOC(=O)C(Sc1n[nH]c(N)n1)c1ccccc1 (stereo not given) | 0.8 | 16.6 | 0.8 | 18.8
Cc1cnc(C(=O)OCC(=O)NC2CCCC(C)C2C)cn1 (stereo not given) | 0.8 | 17.6 | 0.9 | 10.7
CC(NC(=O)C1CCCN1S(=O)(=O)c1cccc2cccnc12)c1ccccc1 (stereo not given) | 0.6 | 36.3 | 1.8 | -84.7
CCOc1ccc2nc(SCC(=O)N(C)C)[nH]c2c1 | 0.8 | 18.6 | 0.9 | 14.1
CCC(=O)Nc1ccnc(-c2cccnc2)n1 | 0.4 | 64.7* | 0.8 | 22.1
Cc1cccc(NC(=O)C2CCCN2S(=O)(=O)c2cccc3cccnc23)c1 (stereo not given) | 0.7 | 27.3 | 0.3 | 70.1*
SMILES | CYP2C19 activ | CYP2C19 inh | CYP2C9 activ | CYP2C9 inh
CN=C(C)c1c(O)c2ccccc2oc1=O | 0.8 | 23.3 | 0.7 | 25.2
Cc1cccc(NS(=O)(=O)c2cccc3nsnc23)c1 | 0.2 | 76.4* | 0.9 | 13.0
Cc1[nH]c(=O)[nH]c(=O)c1/C=N/NC(=O)[C@@H](NC(=O)OC(C)(C)C)C(C)C | 1.1 | -5.2 | 1 | 2.2
Cc1oc(CC(C)C)c(CN)c1C(=O)O | 1 | 4.8 | 0.9 | 8.5
CC1(C)Cc2ccccc2-c2n[nH]c(=S)n21 | 0.7 | 25.7 | 0.5 | 52.7*
Cc1cc(C(=O)COC(=O)c2n[nH]c3ccccc23)c(C)n1C | 0.6 | 42.9 | 1.6 | -62.7
O=C(Cc1cccs1)NCc1ccccc1 | 0.6 | 41.1 | 1 | 3.4
COc1ccc(C)cc1NS(=O)(=O)c1cn(C)c(=O)n(C)c1=O | 0.6 | 36.7 | 1.1 | -9.2
Oc1ccc(/C=N/NC2=NCCCCC2)cc1 | 0.9 | 9.2 | 1 | 1.6
O=C(CCCNS(=O)(=O)c1ccc(Br)cc1)N1CC[C@@]2(O)CCCC[C@H]2C1 | 1 | 2.2 | 1 | 3.8
COCCNC(=O)c1cc2cc(Br)cc(OC)c2oc1=O | 1.1 | -11.3 | 1.1 | -8.8
CCOc1ccc(S(=O)(=O)Nc2nc3ccc(OC)cc3s2)cc1 | 0.2 | 82.3* | 0 | 98.6*
Cc1cc2ccccc2n1CCNC(=O)C(C)Oc1ccccc1 (stereo not given) | 0 | 100.4* | 0.1 | 87.2*
Cc1noc(C)c1S(=O)(=O)Nc1ccc(C(=O)NCCc2ccccc2)cc1 | 1 | -1.4 | 0.4 | 60.3*
O=C(Nc1nsc(-c2ccccc2)n1)c1cccs1 | 0.5 | 48.4 | 0.3 | 74.8*
Cc1ccc(NC(=O)CCn2cccc2)cc1F | 0 | 95.8* | 0.4 | 61.3*
COC(=O)c1cccc(NC(=O)c2cccs2)c1C | 0.5 | 52.3* | 0.9 | 8.2
CC(c1ccccc1F)n1cc(C(=O)NCCc2ccco2)nn1 (stereo not given) | 0.6 | 35.2 | 0.4 | 58.0*
COC(=O)c1cc(NS(=O)(=O)c2ccc(N3CCCCCC3)c([N+](=O)[O-])c2)cc(C(=O)OC)c1 | 1 | -3.1 | 0.8 | 24.0
Cc1[nH]n(-c2ccc([N+](=O)[O-])cc2)c(=O)c1C=NCCN1CCN(C(=O)c2ccccc2)CC1 | 0.4 | 59.2* | 0.3 | 65.2*
Cc1ccc(S(=O)(=O)c2c(N)n(/N=C/c3ccco3)c3nc4ccccc4nc23)cc1 | 0.3 | 68.4* | 0.2 | 83.7*
O=C(Nc1ccc(S(=O)(=O)NC2CCCC2)cc1)c1cnccn1 | 0.7 | 27.8 | 0.1 | 94.7*
Cc1ccc(-c2nnc(SCC(=O)Nc3ccc(N4CCOCC4)cc3)o2)cc1 | 1 | 3.4 | 0.9 | 11.4
CC(C)n1c(SCc2ccc(Cl)cc2)nc2c1c(=O)[nH]c(=O)n2C | 0.5 | 50.3* | 0.5 | 49.7
CC1(C)CC(=O)C=C(Nc2ccccc2F)C1 | 0.5 | 49.2 | 0.8 | 17.0
SMILES | CYP2C19 activ | CYP2C19 inh | CYP2C9 activ | CYP2C9 inh
Cc1coc2cc3oc(=O)c4c(c3cc12)CCCC4 | 0.7 | 27.7 | 0.3 | 73.9*
CCCCSc1nnc2nc(C)cc(C)n12 | 1 | 3.7 | 1.2 | -15.2
O=C(NCc1ccncc1)Nc1ccc(Cl)cc1Cl | 0.1 | 90.1* | 0.2 | 83.3*
CC(=O)Cc1nsc(NC(=O)c2cccs2)n1 | 1.1 | -8.6 | 1 | -4.3
COc1ccc(-c2csc(NC(=O)CCn3cnc4ccccc4c3=O)n2)cc1OC | 0.1 | 85.4* | 0.3 | 65.9*
CCCCN(CC)C(=O)Cc1cn(C)c2ccccc12 | 0 | 95.3* | 3.4* | -238.5
C=CCn1c(-c2cccs2)nc2ccccc21 | 0.3 | 65.5* | 0.6 | 38.3
